The source of these data is PubChem BioAssay (EPA / NIEHS).

Where a structure was tested more than once in an assay, its records may differ in their call. The source made the active and inactive calls. How the source made its calls: active means hit-call score of the fitted dose curve at least 0.9, where 1 is the maximum; inactive means score below 0.9.

As usually defined, the AC50 is the concentration giving half of the maximal activity seen.

This test in a line: CCTE_Shafer_MEA_acute_network_burst_percentage: CCTE's Neural Acute Assay for Percentage of Network Bursts, Shafer Lab (AID 2284022).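 Further: curves fitted for loss so actives lower network burst percentage.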 The procedure:
CCTE_Shafer_MEA_acute assay is conducted using Axion Biosystems 48 well microelectrode array (MEA) plates and Maestro recording system. Each well of the MEA plate contains a grid of 16 microelectrodes embedded in the culture surface. Electrically active cells, such as neurons, can be cultured over the electrodes, and electrical activity in these cells can be recorded extracellularly. The spontaneous firing of neurons is captured from each electrode on a microsecond timescale providing both temporally and spatially precise data. […] The CCTE_Shafer_MEA_acute assay uses primary cultures of rat cortical neurons. As these cultures mature over time, neural networks develop functional activity and form cohesive networks in which electrical activity can be highly coordinated. Baseline 40-minute recordings are made on days post-plating 13 or 15, followed by a secondary 40-minute recording after chemical exposure.CCTE_Shafer_MEA_acute_network_burst_percentage is a component of the CCTE_Shafer_MEA_acute assay. It measures the percent of spikes (action potential firings) in network bursts (temporally-clustered groups of spikes across multiple electrodes) as the number of spikes occuring in network bursts divided by the total number of spikes during a recording in a microelectrode array (MEA) using Axion Biosystems Maestro 768 channel amplifier with the AxIS adaptive spike detector. The recordings before and after chemical treatment are used to calculate a percent change in the network burst percentage in each well.Data from the assay component CCTE_Shafer_MEA_acute_network_burst_percentage was analyzed into 1 assay endpoint. This assay endpoint, CCTE_Shafer_MEA_acute_network_burst_percentage, was analyzed in the negative analysis fitting direction relative to DMSO as the negative control and baseline of activity. Using a type of functional reporter, gain or loss-of-signal activity can be used to understand electrical activity.
Spontaneous activity in the cortical cultures was recorded using an Axion Biosystems Maestro 768 channel amplifier and Axion Integrated Studios (AxIS) v1.8 (or later) software. The amplifier recorded from all channels simultaneously (gain = 1200 x; sampling rate = 12.5 kHz/channel): raw signals were filtered with a Butterworth band-pass filter (300-5000 Hz), which filters out slower local field potentials leaving only fast potentials, i.e., "spikes", arising from extracellular currents associated with action potentials (Pine 2006; Wheeler and Nam 2011). On-line spike detection of filtered signals was conducted with the AxIS adaptive spike detector, using a threshold of 8x the root mean squared (rms) noise on each channel. Any electrodes with rms noise levels greater than 5 uV were grounded (e.g., no data were recorded). Once grounded, an electrode was grounded for the duration of the experiment. All recordings were conducted at 37 C. Wells were deemed usable if on the day of the exposure >/= 10 electrodes were active (defined as >/= 5 spikes/min). On DIV 13 or 15, a minimum of three wells from one cortical culture preparation were treated with each compound (0.03-40 uM). Prior to recording baseline activity, each mwMEA plate was placed in the Maestro at 37 C and allowed to sit for 20 min while firing rates stabilized. Baseline activity (40 min) was recorded before the addition of each compound. An additional 40 min of spontaneous activity was recorded in the presence of each compound. Changes in network parameters relative to baseline were assessed following compound treatment.
For `[Cd+2].[Cl-].[Cl-]`, the call was inactive.

In the case of `CC1(C)[C@H](C=C(Cl)Cl)[C@@H]1C(=O)O[C@@H](C#N)c1cccc(Oc2ccccc2)c1`, the AC50 was 2.98 µM (active).

For `CCCC[N+](CCCC)(CCCC)CCCC`, the AC50 was 6.81 µM (active).

Consider `O=C(O)CNCP(=O)(O)O`, for which the molecule was called inactive.

`CP(=O)(O)CC[C@H](N)C(=O)O`: the result was inactive.

With `CC1(C)[C@H](C(=O)O[C@H](C#N)c2cccc(Oc3ccccc3)c2)[C@@H]1C=C(Br)Br`, the AC50 was 0.639 µM (active).

On to `C#CCN(C)[C@H](C)Cc1ccccc1`, for which the molecule was called inactive.

As to `O=[N+]([O-])O`, the outcome was inactive and the AC50 is 0.0386 µM (active).

With `O=c1c2ccccc2c(=O)c2c1cc(Cl)c1[nH]c3c([nH]c12)c(Cl)cc1c(=O)c2ccccc2c(=O)c13`, the molecule was classed as inactive.

As to `Oc1ccc(C2(c3ccc(O)cc3)c3ccccc3-c3ccccc32)cc1`, the AC50 was 26.4 µM (active).

For the molecule `c1cc[n+]2c(c1)-c1cccc[n+]1CC2`, the call was inactive.

For the molecule `COc1ccc(CO)cc1`, the molecule was classed as inactive.

For `CC1(C)[C@@H](C=C(Cl)Cl)[C@@H]1C(=O)O[C@@H](C#N)c1ccc(F)c(Oc2ccccc2)c1`, the AC50 is 1.32 µM (active).

Consider `CP(=O)(O)CCC(N)C(=O)O` (stereo unspecified), for which the call was inactive.

Take `Cc1ccc(OP(=O)(Oc2ccc(C)cc2)Oc2ccc(C)cc2)cc1` (tested in a mixture with another compound): the AC50 was 7.23 µM (active).
